Measurements: PubChem BioAssay (NCI)
About 79,000 compounds went through this panel and 15% of them were active in at least one assay; those are over-represented in the sample as a whole. Rule as the data show it: active = growth inhibition above about 70%; inactive = the rest. Where a SMILES comes first, the peptide text is derived from it. [ ]: non-standard residue; d: D form. The star is where a group is joined. ξ: configuration not given here. ξV = CC(C)C(N)C(=O)O; ClAc = O=C(CCl)*

Legend:
[1] = NCI Yeast Anticancer Drug Screen. Data for the rad50 strain (AID 155);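 also: 0% = growth of vehicle-only cultures of the same strain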; settings: S. cerevisiae rad50 strain growth inhibition; at 50.0 µM; active compounds read high
In short: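 DNA repair mutant yeast, compound exposure, growth read-out; inhibition is taken relative to vehicle.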

[2] = NCI Yeast Anticancer Drug Screen. Data for the mec2-1 strain (AID 157); settings: S. cerevisiae mec2-1 strain, at 50.0 µM, active compounds read high
In short: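 Vehicle-treated cultures served as reference for growth inhibition of compound-exposed mec2-1 yeast.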

[3] = NCI Yeast Anticancer Drug Screen. Data for the mlh1 rad18 strain (AID 175); settings: S. cerevisiae mlh1 rad18 strain growth inhibition; at 50.0 µM; active compounds read high
In short: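 Vehicle-treated cultures served as the reference for growth inhibition in a yeast strain carrying DNA damage repair alterations exposed to each compound.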

[4] = NCI Yeast Anticancer Drug Screen. Data for the sgs1 mgt1 strain (AID 161);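 also: 0% = growth of cultures given vehicle only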; settings: S. cerevisiae sgs1 mgt1 strain, at 50.0 µM, active compounds read high
In short: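 Inhibition of yeast growth, normalised to vehicle-treated controls, is reported for a strain bearing genetic alterations in DNA damage repair.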

[5] = NCI Yeast Anticancer Drug Screen. Data for the bub3 strain (AID 167); settings: S. cerevisiae bub3 mutant strain, at 50.0 µM, active compounds read high
In short: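 In this screen, a yeast mutant lacking normal mitotic checkpoint function is challenged with compound. Relative growth versus vehicle gives the inhibition value.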

[6] = NCI Yeast Anticancer Drug Screen. Data for the cln2 rad14 strain (AID 165);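 also: 0% = growth equal to vehicle treated cultures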; settings: S. cerevisiae cln2 rad14 strain, at 50.0 µM, active compounds read high
In short: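 Each compound was tested on cln2 rad14 yeast. Inhibition of growth was calculated against vehicle-exposed controls.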

Measured: growth inhibition

COc1ccc2c(c1C)CN1CCc3cc4c(cc3C1=C2)OCO4
inactive: [1] 23.1% | [2] 17.4% | [3] 61.1%

COc1cc(/C=C2/SC(=S)NC2=O)cc(OC)c1OC
inactive: [1] 16.8% | [2] -1.4% | [3] 19.4%

CCOC(=O)CCc1ccc(O)c(O)c1
inactive: [1] 4.9% | [2] 1.85% | [3] 15.6%

COC(=O)C(C)CN1CC(C)OC(C)C1 (centres undefined)
inactive: [1] -25.2% | [2] -26.2% | [3] -13.2%

COc1ccc(-c2cc(=O)c3ccc(O)cc3o2)cc1
inactive: [1] 7.55% | [2] -13.3% | [3] 38%

Oc1ccccc1C=Nc1ccccc1C(F)(F)F
inactive: [1] -7.3% | [2] -19.9% | [3] 25.2%

O=C(O)C1(c2ccc(Cl)cc2)CCCC1
inactive: [1] 12.1% | [2] 8.75% | [3] 60.6%

CCCCCCCCCCCCOc1ccccc1C=O
inactive: [1] 1.5% | [2] -29.8% | [3] -17.4%

NC(=S)N/N=C/c1cc([N+](=O)[O-])ccc1Cl
inactive: [1] 10.8% | [2] -9.75% | [3] 10.2%

Cc1ccc(-c2noc(CC(=O)c3ccc([N+](=O)[O-])cc3)n2)cc1
inactive: [1] 14.4% | [2] 5.85% | [3] 38.8%

ClCCCC1(CCCCl)OCCO1
inactive: [1] -21.3% | [2] -25.1% | [3] -2.2%

O=C(O)c1cc(N=Nc2ccccc2)ccc1O
inactive: [1] -19.1% | [2] -12.7% | [3] -23.8%

O=C(O)C1=C(C2CCCCC2)C(=O)c2ccccc21
inactive: [1] 7.75% | [2] -15.8% | [3] 20.9%

Cc1cccc(-c2nc3cc(Cl)ccc3c(=O)o2)c1
inactive: [1] -10.8% | [2] -13.6% | [3] 6.6%

Oc1ccccc1C=NCC1CCC(CN=Cc2ccccc2O)CC1 (centres undefined)
inactive: [1] 8.85% | [2] 13.1% | [3] 21%

COc1cc(C(=O)N/N=C/c2ccc(N(C)C)cc2)cc(OC)c1OC
inactive: [1] -32.2% | [2] -45.2% | [3] -20.8%

N#C/C(=C/c1ccccc1Cl)C(N)=O
inactive: [1] -12.2% | [2] -7.05% | [3] 6.15%

CCOC(=O)/C=C(\C)Nc1ccc(F)cc1
inactive: [1] -0.5% | [2] -17.6% | [3] 14.2%

O=C1Nc2ccccc2/C1=N/N=C/c1cc(Cl)cc(Cl)c1O
inactive: [1] 32.7% | [2] 9.4% | [3] 20.1%

c1cc[n+](CCNCC[n+]2ccccc2)cc1
inactive: [1] 8.55% | [2] -7.75% | [3] 36.6%

O=C(O)CSCc1nc2ccccc2[nH]1
inactive: [1] -10.8% | [2] -15.7% | [3] 41.8%

O=C1c2ccccc2C(=O)N1/N=C/c1ccc2c(c1)OCO2
inactive: [1] 22.5% | [2] 10.2% | [3] 18.4%

S=C=NC1CCCCCCCCCCC1
inactive: [1] 18.9% | [2] -3.9% | [3] 36.6%

COc1ccc(CNc2ccccn2)cc1
inactive: [1] 10.9% | [2] 13.5% | [3] 40.2%

C#Cc1c(-c2c[nH]c3ccccc23)ccc[n+]1C
inactive: [1] -12.5% | [2] -36.1% | [3] -24.4%

ClCCOC(OCCCl)OCCCl
inactive: [1] -7.4% | [2] -28.3% | [3] 4.85%

COc1ccc(-c2cc(=O)c3c(O)cc(C)cc3o2)cc1OC
inactive: [1] -23.9% | [2] -25.6% | [3] -21.6%

COC(=O)C1=CCCC2CN3CCc4c([nH]c5ccccc45)C3CC12 (centres undefined)
inactive: [1] 13.8% | [2] -7.8% | [3] 18%

COc1ccc(/C=C(\C#N)c2ccc(Cl)cc2)cc1OC
inactive: [1] -2.05% | [2] -8% | [3] -1.15%

O=C(OCC1OC(Oc2ccccc2CO)C(O)C(O)C1O)c1ccccc1 (centres undefined)
inactive: [1] -2.1% | [2] 1.45% | [3] 0.45%

O=c1oc(-c2ccccc2)nc2cc(Cl)ccc12
inactive: [1] -0.3% | [2] 0.25% | [3] 1.35%

Cc1ccc2nc3c(nc2c1)-c1cccc2cccc-3c12
inactive: [1] -18.6% | [2] -43% | [3] -12.4%

CC(O)Cn1cnc2c1c(=O)n(C)c(=O)n2C (centres undefined)
inactive: [1] -40.1% | [2] -42.8% | [3] -30.1%

CC(C)C(NC(=O)CNC(=O)CCl)C(=O)O (centres undefined) (ClAc-Gly-[ξV]-OH)
inactive: [1] 7.6% | [2] -16.5% | [3] 4.1%

COc1ccc(-c2cc(=O)c3c(C)cc(O)cc3o2)cc1
inactive: [1] -9.4% | [2] -16.1% | [3] 37.9%

CCOC(=O)C(CNc1ccccc1)C(=O)OCC
inactive: [1] -25.4% | [2] -3.05% | [3] -11.7%

Cc1ccc(N2C(=O)CC(Sc3ccccc3N)C2=O)cc1 (centres undefined)
inactive: [1] -8.75% | [2] -17.4% | [3] -9.3%

COc1cc(-c2cc(=O)c3ccc(O)cc3o2)cc(OC)c1OC
inactive: [1] 10.1% | [2] -32.4% | [3] 2.2%

OC(c1ccc(F)cc1)(c1cccs1)C1CC1 (centres undefined)
inactive: [1] -9.55% | [2] -4.75% | [3] -20.2%

Cc1ccc(/C=N/N2C(=O)c3ccccc3C2=O)cc1
inactive: [1] -28.9% | [2] -43.1% | [3] -37.9%

COc1ccc2ccccc2c1/C=N/N1CCCCC1
inactive: [1] 32.3% | [2] 19.6% | [3] 1.05%

COc1cc(C2N(c3ccccc3)CCN2c2ccccc2)cc(OC)c1OC
inactive: [1] 59% | [2] 62.9% | [3] 43.1%

CCOC(=O)c1c(C)nc(C)c(C(=O)OCC)c1-c1cccc([N+](=O)[O-])c1
inactive: [1] 29.1% | [2] 2.35% | [3] 25.9%

CCCCCCCCCCCCCCCc1cc(=S)n(C)c2ccc(C)cc12
inactive: [1] 25.1% | [2] -13.5% | [3] 16.1%

CC1=NOC(=O)C1C(C)(C)C1C(=O)ON=C1C (centres undefined)
inactive: [1] 8.25% | [2] -0.7% | [3] -18.4%

CC(=O)CCN(Cc1ccccc1)Cc1ccccc1
inactive: [1] 1.7% | [2] -1.95% | [3] 22.4%

O=c1c(=O)n(CCO)n(CCO)c(=O)n1CCO
inactive: [1] -29.7% | [2] -28.9% | [3] -18.1%

Cc1ccccc1CC1c2[nH]c3ccccc3c2CCN1C (centres undefined)
inactive: [1] -9.95% | [2] -50.5% | [3] -22.4%

Nc1ccc2[nH]c(-c3ccccc3)cc(=O)c2c1
inactive: [1] -38% | [2] -33.8% | [3] -15.9%

O=C(CN1C(=O)c2ccccc2C1=O)c1ccc(Br)cc1
inactive: [1] 14.2% | [2] 16.1% | [3] 12.9%

O=C(NNCN1C(=O)c2ccccc2C1=O)c1ccccc1
inactive: [1] -13.8% | [2] -15.7% | [3] -4.7%

O=C(Cc1cccc2ccccc12)N/N=C/c1ccc2c(c1)CCC2
inactive: [1] 14.9% | [2] -13.2% | [3] -8.45%

N#[N+]c1c(O)cc(S(=O)(=O)O)c2ccccc12
inactive: [1] -21.6% | [2] -8.45% | [3] -10.4%

COc1ccc(/C=N/N2C(=O)c3ccccc3C2=O)cc1OC
inactive: [1] 21% | [2] 1.2% | [3] 6.3%

O=C1c2ccccc2C(=O)N1CNc1ccc(Cl)cn1
inactive: [1] -18.9% | [2] -43.9% | [3] -24.6%

O=[N+]([O-])c1cc([N+](=O)[O-])c2nc3ccccn3c2c1
inactive: [1] -1.85% | [2] -43.9% | [3] -11.7%

COC(=O)C/C(=C/C=C1/C(=O)ON=C1C)c1c(C)[nH]oc1=O
inactive: [1] -10.9% | [2] -29.9% | [3] -16.9%

Cc1ccc2c(c1)=N/C(=N\c1nc(O)c(O)[nH]1)N=2
inactive: [1] 7.4% | [2] -15.3% | [3] -4.55%

COc1ccc(C(=O)CC2CCCC(CC(=O)c3ccc(OC)cc3)N2C)cc1 (centres undefined)
inactive: [1] 5.4% | [2] -6.05% | [3] 30.4%

Cn1cnc2c(=O)[nH]c(=O)[nH]c21
inactive: [1] 25.9% | [4] -43.4% | [5] -34.8% | [3] 10.2%

CN1C(=S)c2ccccc2S1(=O)=O
inactive: [1] -6.6% | [2] -14.4% | [3] 24.2%

Fc1ccc(P(c2ccc(F)cc2)c2ccc(F)cc2)cc1
inactive: [1] 41.4% | [2] 9.6% | [3] 19.1%

CC1OC23CCCCC2C(C#N)(C#N)C1(C#N)C(=N)O3 (centres undefined)
inactive: [1] 3.65% | [4] -36% | [6] -22.9% | [5] -35% | [3] 2.95%

Nc1nc(N)nc(-c2ccccc2Cl)n1
inactive: [1] 3.65% | [3] 32.2%

C=C1C(=O)OC2/C=C(\CO)CC/C=C(\CO)CC(OC(=O)C(C)C)C12 (centres undefined)
inactive: [1] -17% | [4] -16% | [6] 24.4% | [5] -7% | [3] -41.5%

C[C@@H]1CC[C@H]2C(C)(C)[C@H]3C[C@@]12CC[C@@]3(C)O
inactive: [1] 21.9% | [4] 12.8% | [6] 14.1% | [5] 11.8% | [3] -18.6%
